CHX counter = Cycloheximide Counterscreen for Small Molecule Inhibitors of Shiga Toxin | AID 2314, 2010 | max response, % | actives 12% (n = 300,000) | cell reporter, cycloheximide protein synthesis inhibition counterscreen; in the data active = max response mostly above about 13%, no sharp cut-off; inactive = mostly below about 14%; also: read at 38.3 µM for the half of the compounds with a filed dose
NS1 function inh = qHTS Assay for Inhibitors of Influenza NS1 Protein Function | Potency, µM (titrated, usually from 46.1 µM) | actives 0.4% (n = 270,000) | AID 2326, 2010; also: actives are rising curves; nearly all actives have a fitted effect of over 50% in size
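S. cerevisiae expressing influenza A NS1, grown in glucose, washed, then diluted 1:100 into pH 6.0 -URA galactose medium with 23 nl compound. Growth recovery read as OD600; NS1-free strain serves as control.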
Shiga inhibitor = A qHTS for Small Molecule Inhibitors of Shiga Toxin. actives 9.2% (n = 290,000). Vero cells, Shiga toxin protein synthesis inhibition reporter. inhibition, % at 38.7 µM; in the data active = inhibition mostly above about 28%, no sharp cut-off; inactive = mostly below about 43%
SARS PLpro yeast = qHTS of Yeast-based Assay for SARS-CoV PLP. S. cerevisiae expressing SARS-CoV PLpro, growth rescue. Potency, µM (top dose mostly 32.9 µM), hits mostly activators. actives 0.19% (n = 330,000). AID 485353, 2010; also: nearly all actives have a fitted effect of over 55% in size
Of the large screens only hits and unclear results are named; the others gave an inactive call. Shown are actives, neighbours in structure and some others; about 12% of the full set was active somewhere. Unless noted, calls follow the shape of the full dose curve.

COc1cc(-c2nc(=S)[nH][nH]2)cc(OC)c1OC	none
COc1cccc(OCCNc2cc(Cl)ccc2[N+](=O)[O-])c1	CHX counter 42, Shiga inhibitor 73
O=C(CSc1ccccc1)Nc1ccc2c(c1)OCO2	CHX counter 47.2, Shiga inhibitor 65.3
COc1ccccc1C(=O)O/N=C(\N)c1ccccc1Cl	CHX counter 54.7, Shiga inhibitor 118.8
COc1ccc(CNc2nc(S(=O)(=O)c3ccccc3)c(Cl)s2)cc1OC	none
O=C(CSc1nc2ccccc2s1)N/N=C/c1ccccc1C(=O)O	CHX counter 52, Shiga inhibitor 91
C/C(=N\NC(=O)C1CC1)c1ccc(Cl)cc1	none
CCOc1ccc2nc(SCc3ccc(OC)cc3)sc2c1	CHX counter 20
CCc1ccccc1OCC(=O)NNCC(=O)Nc1cccc(C#N)c1	none (no result: CHX counter, NS1 function inh, Shiga inhibitor)
O=C(Nc1ccccc1C(F)(F)F)c1cc(-c2ccco2)on1	Shiga inhibitor 58
CCOC(=O)N1N=C(c2ccc(C)cc2)CC1(O)C(F)(F)F (stereo not drawn)	CHX counter 15, Shiga inhibitor 36
O=C(c1ccccc1-c1ncc[nH]1)N1CCc2c([nH]c3ccccc23)C1c1ccccn1 (stereo not drawn)	none
O=C(O)CC(NC(=O)OCc1ccccc1)c1ccc(Br)cc1 (stereo not drawn)	none
CC1=C(C(=O)N2CCCC(N3CCN(c4ccccc4F)CC3)C2)OCCO1 (stereo not drawn)	none
CC(C)n1cc(/C=C2/SC(=O)N(CC(=O)N3CCCC3)C2=O)c2ccccc21	NS1 function inh inconclusive
CC(=O)Nc1nc(-c2ccc3ccccc3c2)cs1	CHX counter 38, Shiga inhibitor 87
CCN(CC)c1ccc(/C=N\NC(N)=O)cc1	none
Cc1nc(OCc2ccccc2)c2sc3nc4c(cc3c2n1)COC(C)(C)C4	none
C/C(Cn1cnc([N+](=O)[O-])n1)=N\NC(=O)c1ccccc1	CHX counter 30, Shiga inhibitor 57
O=C(CN1C(=O)CCC1=O)Nc1nc(-c2nc3ccccc3s2)cs1	CHX counter 25, Shiga inhibitor active
O=C(COCc1cc(-c2ccc3c(c2)OCO3)on1)Nc1cccnc1	none
Cn1c(SCC(=O)Nc2ccc3[nH]c(=O)[nH]c3c2)nnc1-c1ccc(F)cc1	none
CCCc1ccc(-c2cc(C(=O)Nc3ccc([N+](=O)[O-])cn3)c3ccccc3n2)cc1	CHX counter 21.4, Shiga inhibitor 16.8
CC12CCC(C/C1=N\N=C1\NC(=O)/C(=C\c3cccc(Br)c3)S1)C2(C)C (stereo not drawn)	none
CCCOc1ccc(C2NC(=O)CCC2[N+](=O)[O-])cc1 (stereo not drawn)	none (no result: Shiga inhibitor)
COc1ccc2no[n+]([O-])c2c1	none
CCOc1ccc2nc(N3C(=O)/C(=C/c4ccc(Cl)cc4)NC3=S)sc2c1	CHX counter 13
CCOc1ccc(C(=O)Nc2ccccc2C(=O)O)cc1	none
COc1ccc(Cl)cc1N(C(=O)Nc1cccc(Cl)c1)C1=NCC(C)S1 (stereo not drawn)	none
c1ccc(Oc2nc(-c3ccccn3)nc3ccccc23)cc1	CHX counter 35.6, Shiga inhibitor 34.7
CCN(CC1CCCO1)C(=O)CCc1nnc(CCc2ccccc2OC)o1 (stereo not drawn)	none
CCN(CC)S(=O)(=O)c1ccc2c(c1)N(CC(=O)N(CCc1ccncc1)C(C)C)C(=O)CO2	none (no result: NS1 function inh)
COc1ccc(/C=C2\SC(=S)N(C(C)C(=O)NC3C=CS(=O)(=O)C3)C2=O)cc1 (stereo not drawn)	CHX counter 23, Shiga inhibitor 31
CCCc1cc(C(=O)Nc2nnc(C)s2)cs1	CHX counter 33.3, Shiga inhibitor 128.4
O=C(O)c1cccc(-n2cccc2/C=C2/NC(=O)N(c3cccc(Cl)c3)C2=O)c1	none
COc1ccc(-c2cc3nc4n(c(=O)c3s2)CCC4)cc1	CHX counter 33.0, Shiga inhibitor 90.5
CCN(CC(=O)Nc1ccc(OC)c(Cl)c1)CC(=O)NC(C)C	none (no result: NS1 function inh)
O=[N+]([O-])c1ccc(N2CCN(Cc3ccc(Br)o3)CC2)cc1	none
CN(Cc1ccccc1)C(=O)c1ccc2c(c1)OCO2	CHX counter 15
CCCN1CCN(CCCNC(=O)c2ccc3nc(N4CCCCC4)sc3c2)CC1	CHX counter 13
CCOc1ccc(N(C(=O)c2snc(C(N)=O)c2N)C(C(=O)NCC2CCCO2)c2ccc(C)o2)cc1 (stereo not drawn)	CHX counter 18.0, Shiga inhibitor 46.9
COc1ccc(NC(=O)CN(C)C(=O)Cn2cnc3c2c(=O)n(C)c(=O)n3C)cc1	none (no result: CHX counter, NS1 function inh, Shiga inhibitor)
CCCCC(=O)NCc1ccccc1Cl	CHX counter 23
COCCNC(=S)N1CCN(c2ccc(Cl)cc2)CC1	none (no result: NS1 function inh)
COc1cccc(NC(=O)C2CCN(C(=O)[C@@H]3Cc4ccccc4CN3)CC2)c1	CHX counter 38
NNC(=O)[C@H](Cc1ccccc1)NC(=O)Nc1ccc2c(c1)OCCO2	none
O=C(NN=C1CCCCCC1)c1cccs1	CHX counter 61, Shiga inhibitor 92
COc1cc(C(=O)NCC(c2cccs2)N2CCOCC2)c([N+](=O)[O-])cc1OC (stereo not drawn)	none (no result: CHX counter, NS1 function inh, Shiga inhibitor)
C=CCn1c(Sc2ncc([N+](=O)[O-])s2)n[nH]c1=O	CHX counter 21.1
Cc1ccc(N)cc1N	none (no result: CHX counter, NS1 function inh, Shiga inhibitor)
C/C(=N\Nc1nc2ccccc2[nH]1)c1ccc2c(c1)OCCO2	CHX counter 36, Shiga inhibitor 53 (no result: NS1 function inh)
Cc1cc(N)n2ncc(-c3cccc(Br)c3)c2n1	CHX counter 41, Shiga inhibitor 110
CC(=O)Nc1ccccc1C(=O)C(=O)Nc1ccc(C)c(F)c1	CHX counter 58.8, NS1 function inh inconclusive, Shiga inhibitor 102.8, SARS PLpro yeast inconclusive
CCCCN(C(=O)CSc1nnc(-c2ccccc2)o1)c1c(N)n(CCC)c(=O)[nH]c1=O	none (no result: CHX counter, NS1 function inh, Shiga inhibitor)
Cc1ccc2c(CN3CCCc4ccccc43)cc(=O)oc2c1C	CHX counter 27.0
CN(c1ccccc1)S(=O)(=O)c1ccc(C(=O)Nc2nccs2)cc1	none
CC(=O)Nc1ccc(NC(=O)C(C)OC(=O)c2ccc3ccccc3n2)cc1 (stereo not drawn)	none (no result: CHX counter, NS1 function inh, Shiga inhibitor)
COc1ccc2c(CC(=O)Nc3ncc(C)s3)coc2c1	CHX counter 32.9, Shiga inhibitor 86.0 (no result: NS1 function inh)
O=c1c(Cl)c(NCCCO)cnn1-c1nc2ccccc2[nH]1	CHX counter 84, Shiga inhibitor 137
CCc1ccc(NC(=O)N(C2CCC(C)CC2)C2CCN(C(C)=O)CC2)cc1 (stereo not drawn)	CHX counter 31, Shiga inhibitor 67
CCCCN1CC2=C(C1=O)C(c1ccc(O)cc1)NC(=O)N2C (stereo not drawn)	none (no result: NS1 function inh)
Cc1ccc2nc3sc(C(=O)Nc4c(C)[nH]c(=O)[nH]c4=O)c(N)c3cc2c1	CHX counter 31
O=C(Nc1ccc(Cl)cc1Cl)c1ccc2ncsc2c1	CHX counter 41, Shiga inhibitor 78
Cc1cccc(N2CCN(C(=O)CN3C(=O)NC4(CCCCCC4)C3=O)CC2)c1C	none (no result: CHX counter, NS1 function inh, Shiga inhibitor)
O=C(O)Cc1coc2cc3c(cc12)CCC3	none (no result: NS1 function inh)
Fc1ccc(NC(=S)N/N=C/c2ccc(F)c(F)c2)cc1	CHX counter 29 (no result: NS1 function inh)
COc1cccc(/C(O)=C2/C(=O)C(=O)N(CCN(C)C)C2c2ccccn2)c1 (stereo not drawn)	none
O=c1[nH]c2cc3ccccc3cc2nc1C(F)(F)F	none (no result: NS1 function inh)
Cc1ccc(NC(=O)COC(=O)/C(=C/c2cccs2)c2cccs2)cc1S(=O)(=O)N(C)C	CHX counter 31, NS1 function inh inconclusive, Shiga inhibitor 89
Cn1c(NC(=O)/C=C/c2ccc(Cl)c(Cl)c2)cc(=O)n(C)c1=O	none
CCCC(=O)Nc1cc(=O)n(C)c(=O)n1C	none

Assay outcomes as filed in PubChem BioAssay.
